VACV mCherry inh = vaccinia inhibition (mCherry reporter); Vaccinia virus mCherry reporter infection, fluorescence; Potency, µM (highest dose often 36.5 µM), for inactives: at the highest dose activity change, negative = inhibition, most hits filed as inhibitors; 310,000 tested, 0.63% active; AID 720579; calls by dose curve; tested in A549 cells; further: nearly all actives have a fitted effect of over 35% in size
FMDV inh = foot and mouth disease virus antiviral activity. AID 1159524. 410,000 tested, 1.2% active. FMDV antiviral cell-based qHTS. Potency, µM (top dose mostly 57.9 µM), without a hit: top-dose activity change, negative = inhibition, hits mostly inhibitors; calls by dose curve; tested in HEK293T cells; further: read-out not given here; nearly all actives have a fitted effect of over 45% in size
Giardia FBPA inh = Giardia lamblia aldolase inhibition; purified Giardia FBPA; AID 2451; Potency, µM (series often up to 59.6 µM), inactives show at the top dose activity, negative = inhibition, hits mostly inhibitors; 290,000 tested, 0.71% active; active means well fitted inhibition curve with a large enough effect; inconclusive means small, poorly fitted or top-dose-only effect, or effect the other way; further: nearly all actives have a fitted effect of over 55% in size
Target sequence (A8B2U2 whole entry, looked up): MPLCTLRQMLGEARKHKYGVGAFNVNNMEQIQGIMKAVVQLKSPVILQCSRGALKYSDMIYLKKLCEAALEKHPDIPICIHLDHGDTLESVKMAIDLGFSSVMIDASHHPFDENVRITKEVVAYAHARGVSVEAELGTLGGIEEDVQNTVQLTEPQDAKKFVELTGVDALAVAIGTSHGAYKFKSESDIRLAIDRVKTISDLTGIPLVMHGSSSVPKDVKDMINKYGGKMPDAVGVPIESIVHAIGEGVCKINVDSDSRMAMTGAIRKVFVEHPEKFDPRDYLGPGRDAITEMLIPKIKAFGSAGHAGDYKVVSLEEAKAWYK
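40 nM FBPA preincubated 10 min at RT with compound (up to 57.5 uM final), then substrate plus GAPDH/TPI/NAD/arsenate coupling and diaphorase/resazurin added. Fluorescence read after 20 min at RT, 525/598 nm.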
Vaccinia Venus = vaccinia inhibition (Venus reporter); Vaccinia virus Venus reporter expression, fluorescence; Potency, µM (highest dose often 36.5 µM), for inactives: at the highest dose activity change, negative = inhibition, hits mostly inhibitors; 330,000 tested, 0.46% active; AID 720580; calls by dose curve; tested in A549 cells; further: nearly all actives have a fitted effect of over 30% in size
Numbers without * were called inactive; i = inactive; ? = inconclusive; / = not tested or not shown; [ ] = another dose, or the depositor's remark. In the library only some 2.2% were active in any assay of this set; here they are far more common. On the % scale 0 is the no-effect control and ±100 the full control effect; potency means the concentration at half of the fitted maximal effect.

SMILES	VACV mCherry inh	FMDV inh	Giardia FBPA inh	Vaccinia Venus
O=C1CCCc2nc(N3CCN(C(c4ccccc4)c4ccccc4)CC3)ncc21	/	22µM*	-3%	/
COc1ccc(-c2nc(CSCC(=O)N3CCN(c4ccccc4)CC3)c(C)o2)cc1	?	35µM*	/	?
O=C(O)c1cc2cccc([N+](=O)[O-])c2[nH]1	-4%	/	/	-7%
CC(C)CC(N)c1csc(Nc2ncccn2)n1 (configuration not stated)	7.9µM*	6%	/	?
O=C(NCCCN1CCN(c2ccccc2)CC1)c1ccc2nc(Cc3ccccc3)oc2c1	-7%[7.34 µM]	?	/	-12%[7.34 µM]
Cc1ccc(C(=O)N/C(=C\c2ccc(-c3ccc(Cl)cc3)o2)C(=O)NCCCN(C)C)cc1	?	-22%	0%	13µM*
COc1ccc(-n2ncc3c(N4CCN(Cc5ccccc5)CC4)ncnc32)cc1	?	35µM*	-2%	?
Cc1cccc(CNc2ncnc3[nH]ncc23)c1	i	?	/	-15%
COc1ccc(NCc2cccn2-c2nnc(N3CCC(C)CC3)s2)c(OC)c1	-12%	2µM*	/	-15%
O=C(CNC(=O)C1CCCCC1)OCC(=O)c1ccc2c(c1)CCC2	31%	/	/	-11%
Cn1c(Oc2ccc(Cl)cc2)nc2c1c(=O)n(Cc1ccc(F)cc1)c(=O)n2C	9%	16µM*	/	15%
COc1cccc(OCCCN2CCN(S(=O)(=O)c3ccc(NC(C)=O)cc3)CC2)c1	/	14µM*	4%	/
O=C(O)CCn1cc(C=C2C(=O)NC(=O)NC2=O)c(-c2ccc(Br)cc2)n1	-6%	-2%	1%	0%
O=C(NCc1ccccn1)c1cnn(-c2ncc3c(n2)-c2ccccc2CC3)c1C1CC1	-14%	-12%	/	-9%
Nc1c(Cl)ncnc1N/N=C/c1ccccn1	2.2µM*	-10%	28%	?
O=[N+]([O-])c1ccc(CS(=O)c2ccccc2)cc1 (configuration not stated)	i	8%	/	-7%
C=CCn1c(O)c(C2=c3ccccc3=NC2=O)c2ccccc21	-27%	28µM*	5%	-22%
CN(C(=O)COC(=O)c1nc(Cl)c(Cl)c(Cl)c1Cl)C1CCS(=O)(=O)C1 (configuration not stated)	-18%	16µM*	-5%	-22%
CCOC(=O)N1CCN(c2ncc3c(n2)CC(c2ccccc2O)CC3=O)CC1 (configuration not stated)	?	22µM*	/	?
O=C(CCl)N1CCN(S(=O)(=O)c2ccc3c(c2)CCC3)CC1	/	20µM*	/	/
CC1CCCN(c2ncnc3c2cnn3-c2ccccc2)C1 (configuration not stated)	-3%	-11%	-8%	-15%
Nc1c(C(=O)N2CCOCC2)sc2nc3c(cc12)CCCC3	18%	11µM*	-2%	-11%
CCC1CN(CCNC(=O)c2cn3cc(C)ccc3n2)Cc2cc(OC)ccc2O1 (configuration not stated)	-28%	2%	/	-21%
COc1cc2c(NC3CCN(C)CC3)nc(N3CCCCC3)nc2cc1OCCCN(C)C	?	/	/	10µM*
Cc1noc(C)c1C(=O)Nc1sc(C)c(-c2ccccc2)c1C#N	-7%	28µM*	-22%	4%
SMILES	VACV mCherry inh	FMDV inh	Giardia FBPA inh	Vaccinia Venus
Cc1ncsc1CCC(=O)N1CCCC(c2nc(-c3ccncc3)ncc2-c2ccccc2)C1 (configuration not stated)	-25%	?	/	-14%
FC(F)(F)c1cccc(NC(=S)N(CCCN2CCCC2)Cc2cccn2Cc2ccc(Cl)cc2)c1	?	28µM*	-7%	?
Cc1oc(-c2cccc(Cl)c2)nc1CN1CCC(C(=O)NCCCN2CCN(c3ccc(F)cc3)CC2)CC1	-30%	?	/	?
O=C(c1cnn2c(C(F)(F)F)cc(-c3ccccc3)nc12)N1CCCCC1c1cccnc1 (configuration not stated)	-23%	-29%	-3%	-10%
Cn1c(/C=C/c2ccc(Cl)cc2)c([N+](=O)[O-])c(=O)n(C)c1=O	/	18µM*	-2%	/
COc1cc(OC)cc(-c2nnc3n2N=C(c2ccc(OC)cc2OC)CS3)c1	/	/	1%	/
Cc1ccc(-c2cc(-c3ccc(C)cc3)[n+](-c3ccc(C(=O)[O-])cc3)c(-c3ccc(C)cc3)c2)cc1	-13%	0%	/	-12%
Cc1ccc(NC(=S)N(CCCN2CCCC2)Cc2cccn2Cc2ccc(Cl)cc2)cc1C	?	?	-12%	-13%
Cc1cc(C)nc(N2N=C(c3ccccc3)CC2=O)n1	-20%	19%	-24%	-22%
COc1cc2nc(N3CCCCC3)nc(NC(C)C)c2cc1OC	-19%	/	/	?
CCCc1c(-c2ccccc2F)ncn1CCc1ccccc1OC	-26%	32µM*	/	-16%
CN(/C=C/c1c([N+](=O)[O-])c(=O)n(C)c(=O)n1C)c1ccccc1	3%	-6%	3%	-2%
COc1ccccc1NC1=C(NC(C)=O)C(=O)c2ccccc2C1=O	/	6%	11µM*	/
Oc1ccc(Br)cc1CNc1cnc2ccccc2c1	/	30%	-9%	/
N#C/C(=C\c1ccco1)C(=O)NCc1ccccc1	/	16%	5%	/
Cc1cc(C)c(C(=O)/C=C/C=C/c2ccccc2)c(=O)[nH]1	-29%	39%	-12%	?
CCOc1ccccc1CN1CCc2nc(N3CCN(c4ccccc4F)CC3)ncc2C1	-28%	28µM*	/	?
CCOC(=O)c1ccc(N2N=C(C)/C(=C/C=C/c3ccco3)C2=O)cc1	/	-1%	0%	/
O=C(C[n+]1ccccc1Cl)c1ccccc1	-11%	/	/	-22%
CN(C)c1ccc(/C=C/c2ccc3ccccc3[n+]2[O-])cc1	-8%	/	/	i
COc1ccc(CCNc2oc(Cc3cccc4ccccc34)nc2C#N)cc1OC	/	28µM*	-7%	?
COc1cnc(-c2ccccn2)[nH]c1=O	-14%	-15%	3.5µM*	0%
C=CCn1c(=O)[nH]c2cc(C(=O)N3CCN(c4ccc(C(C)=O)cc4)CC3)ccc2c1=O	/	14µM*	-2%	/
CCn1c(C)nc2cc(C(=O)N/N=C/c3ccc(O)c(O)c3O)ccc21	-12%	-27%	13µM*	1%
Cc1[nH]n(-c2ccccc2)c(=O)c1N=Nc1ccc2c(c1)OCCO2	/	69%	-28%	/
SMILES	VACV mCherry inh	FMDV inh	Giardia FBPA inh	Vaccinia Venus
COc1cc(OC)c(NC(=O)c2c(C)nn(-c3ccc(C)cc3)c2-n2cccc2)cc1Cl	-28%	-22%	/	-17%
CC(=O)N1CCN(c2nc3cc(C)ccc3cc2CN(C(=O)c2cccc3ccccc23)C2CC2)CC1	-17%	2%	/	-5%
O=C(Oc1cccc(Nc2ncnc3ccccc23)c1)c1ccccc1Cl	?	18µM*	-6%	?
Cc1cccc(NC(=O)c2ccc(N3C(=O)C4C5C=CC(C6CC56)C4C3=O)cc2)c1 (configuration not stated)	/	25µM*	2%	/
Nc1c(Cl)ncnc1N/N=C/c1ccnc2ccccc12	-17%	16%	-11%	-7%
COc1cc(OC)c(/C=C2\C(=O)Nc3ccccc32)c(OC)c1	?	28µM*	/	?
C=C1C(=O)[C@]23C[C@H]1CCC2[C@]1(C)C(=O)CC[C@@](C)(C(=O)O)C1C[C@@H]3O (some centres not stated)	?	35µM*	/	?
